The target in experiment [1] is Lysosomal acid glucosylceramidase (Homo sapiens) (UniProt P04062). Kind of experiment: Glucocerebrosidase-p2 (AID 348; in the data active = potency below about 10 µM; note: potency is the fitted concentration of half-maximal effect). To be noted: purified GBA, blue fluorogenic substrate, 40 min. The method, boiled down:
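Normal human glucocerebrosidase (0.2 nM) with blue fluorogenic substrate (80 uM final) in citrate/phosphate pH 5.9 with 10mM sodium taurocholate, 0.01% tween-20; 40 min RT, NaOH/glycine stop; fluorescence Ex 365/Em 440; AC50 from a titration from 0.6 nM upwards.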

The nature of experiment [2]: AP1 Signaling Pathway (AID 357; active = well fitted curve in either direction with a large enough effect, not every such curve was filed as active;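 note: ME-180 reporter cells stimulated with EGF at its EC50 level; % is set by controls: 0 for no effect and ±100 for the full control effect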). To be noted: ME-180 AP-1-bla reporter, EGF-induced, beta-lactamase ratio, 5 h; at 7.69 µM (top of the series) unless noted. The method, boiled down:
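AP-1-bla ME-180 cells, Opti-MEM + 0.5% dialyzed FBS, plated overnight 37 °C. Cpd titration + EC50 EGF, 5 h 37 °C. CCF4 2.5 h RT; ex 405, em 460/530 ratio → %activity, AC50.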

Experiment [3] concerns the target Cytochrome P450 1A2 (Homo sapiens) (UniProt P05177). Kind of experiment: p450-cyp1a2 (AID 410; calls by dose curve; note: potency is the fitted concentration of half-maximal effect). To be noted: recombinant CYP1A2, luciferin-ME demethylation, luminescence; series mostly up to 57 µM. In outline: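 Read-out is luminescence from luciferin produced by CYP1A2 demethylation of Luciferin-ME (100uM, at Km). Detection reagent stopped the 60 min NADPH-dependent reaction; signals were normalized to 57 uM furafylline.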

Experiment [4] in a line: NFAT Signaling Pathway (AID 444; active = well fitted curve in either direction with a large enough effect, not every such curve was filed as active;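 note: carbachol stimulus at about its EC50 of 1 µM final; % is set by controls: 0 for no effect and ±100 for the full control effect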). To be noted: Jurkat NFAT-bla M1, carbachol, beta-lactamase ratio, 5 h; at 7.69 µM (top of the series) unless noted. In outline:
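Jurkat cells carrying an NFAT-driven β-lactamase reporter and co-transfected muscarinic M1 receptor were treated with compound plus carbachol (1 uM final, an EC50 level) for 5 h at 37 °C. CCF4 loading followed for 1 h at RT; 460/530 nm ratio gave %activity.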

Experiment [5] addresses Glucocorticoid receptor (Homo sapiens) (UniProt P04150). Briefly: GR-GFP Redistribution (AID 450;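 active = compounds whose dose series gives a full or clear partial fitted curve of increased nuclear translocation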; note: potency is the fitted concentration of half-maximal effect). To be noted: U2OS GR-GFP nuclear translocation, laser cytometry, 2 h.
Experiment [6] has the same target. Briefly: GR-EFC Redistribution (AID 451; calls by dose curve; note: potency is the fitted concentration of half-maximal effect). To be noted: CHO-K1 GR-EFC translocation, beta-gal luminescence, 2 h. In outline:
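CHO-K1 cells stably expressing nuclear-localized β-gal enzyme acceptor and GR fused C-terminally to the enzyme donor fragment; ligand-driven nuclear translocation restores β-gal by complementation. Compounds titrated up to 46 uM final, 2 h at 37 °C; luminescence read.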

Experiment [7] has as its target Mitogen-activated protein kinase 10 (Mus musculus) (UniProt Q61831). Kind of experiment: JNK3 AlphaScreen Assay (AID 530; active = well fitted curve in either direction with a large enough effect, not every such curve was filed as active;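 note: kinase came from lysate of stimulated human HepG2 cells; signal reports phosphorylation of biotinylated GST-cJun 1-79 at Ser73 with 10 µM ATP; % is set by controls: 0 for no effect and ±100 for the full control effect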). To be noted: JNK3 lysate, c-Jun phosphorylation; series mostly up to 57.1 µM. In outline:
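Biotinylated GST-cJun(1-79) served as substrate for JNK3 in HepG2 lysates stimulated with IL-1beta and TNF-alpha. ATP was 10 uM final, pH 7.6. Ser73 phosphorylation was quantified by AlphaScreen (680 nm excitation).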

The target in experiment [8] is Cytochrome P450 2C19 (Homo sapiens) (UniProt P33261). Kind of experiment: qHTS Assay for Inhibitors and Substrates of Cytochrome P450 2C19 (AID 899). Note: potency is the fitted concentration of half-maximal effect; nearly all actives have a fitted effect of over 60% in size. To be noted: recombinant CYP2C19, luciferin-H EGE luminescence; series mostly up to 57.1 µM. In outline: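 In 50mM KPO4, the reaction held 5nM enzyme and KM-level (10uM) Luciferin-H EGE; it ran 60 min at 37C after NADPH regeneration and a 10 min compound preincubation. Luminescence values were scaled to 57uM ketoconazole as complete inhibition.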
Chain of Cytochrome P450 2C19 (Homo sapiens) (P33261 whole entry, looked up): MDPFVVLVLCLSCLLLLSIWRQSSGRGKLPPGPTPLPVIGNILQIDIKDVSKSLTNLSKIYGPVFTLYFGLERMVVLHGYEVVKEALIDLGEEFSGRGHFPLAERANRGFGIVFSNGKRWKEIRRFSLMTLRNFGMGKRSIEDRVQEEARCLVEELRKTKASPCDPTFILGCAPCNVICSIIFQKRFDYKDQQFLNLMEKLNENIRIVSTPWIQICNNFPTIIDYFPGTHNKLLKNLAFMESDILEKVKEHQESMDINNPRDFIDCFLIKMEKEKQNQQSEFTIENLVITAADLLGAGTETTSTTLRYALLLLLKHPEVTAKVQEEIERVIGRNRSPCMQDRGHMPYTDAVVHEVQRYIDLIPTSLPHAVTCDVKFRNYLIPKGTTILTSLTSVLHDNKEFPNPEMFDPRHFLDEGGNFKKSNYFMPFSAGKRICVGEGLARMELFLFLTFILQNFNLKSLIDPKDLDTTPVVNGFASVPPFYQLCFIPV

Experiment [9] is described as follows: qHTS Assay for Lipid Storage Modulators (AID 1519; calls by dose curve). To be noted: Drosophila S3 cells, BODIPY lipid droplet/cell ratio, laser cytometry, cells loaded with oleic acid; for activity change, negative = inhibition: at 57.5 µM (top of the series). In outline:
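Cells seeded at 5,000 per well were treated with compounds over a concentration series and loaded with oleic acid (400 uM, as added). Lipid droplet fluorescence (488 nm excitation, 500-530 nm channel) was read by laser-scanning cytometry and normalized to 20 uM Triacsin C.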

Experiment [10] addresses Dual specificity protein kinase CLK4 (Homo sapiens) (UniProt Q9HAZ1). Kind of experiment: qHTS Assay for Inhibitors of CDC-like Kinase 4 (Kinase-Glo Assay) (AID 1770). Note: nearly all actives have a fitted effect of over 65% in size. Note: potency is the fitted concentration of half-maximal effect. To be noted: recombinant Clk4, Kinase-Glo ATP depletion luminescence; series mostly up to 66.7 µM. In outline:
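Inhibition was judged from remaining ATP, measured by Ultra-Glo luciferase bioluminescence after Clk4 (25 nM) had acted on RS peptide at 1 uM ATP for 4.5 hours, room temperature.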
Background: qHTS replaces the single test concentration by a dilution series.

The target is the same in experiment [11]. Briefly: qHTS Assay for Inhibitors of CDC-like Kinase 4 (ADP-FP Assay) (AID 1795). Note: nearly all actives have a fitted effect of over 60% in size. Note: potency is the fitted concentration of half-maximal effect. To be noted: Transcreener ADP fluorescence polarization; series mostly up to 50 µM. In outline: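 Inhibition of ADP formation by 6.25 nM Clk4 is measured using 1 uM ATP and 100 uM RS repeat peptide over one hour. Produced ADP displaces a fluorescent tracer from antibody, lowering polarization.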

In experiment [12] the target is Ubiquitin carboxyl-terminal hydrolase 1 (Homo sapiens) (UniProt O94782). Kind of experiment: Inhibitors of USP1/UAF1: Pilot qHTS (AID 504865). Note: nearly all actives have a fitted effect of over 35% in size. Note: potency is the fitted concentration of half-maximal effect. To be noted: purified USP1/UAF1, Ub-rhodamine cleavage fluorescence; series mostly up to 54.9 µM. The method, boiled down:
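Kinetic fluorescence assay: 1nM USP1/UAF1, 15 min compound preincubation, then 150nM Ub-Rho; 480/540 nm.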

A short description of experiment [13]: Primary qHTS for small molecule stabilizers of the endoplasmic reticulum resident proteome: Secreted ER Calcium Modulated Protein (SERCaMP) assay (AID 1508630). Note: % is set by controls: 0 for no effect and ±100 for the full control effect. To be noted: SH-SY5Y GLuc-SERCaMP (Gaussia luciferase released on ER calcium loss) secretion, thapsigargin, luminescence; series mostly up to 38.4 µM. In outline: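 The SH-SY5Y reporter protocol was run at 3 concentrations up to 38.3 uM (primary) or 11 concentrations (follow-up): 16 h compound, 100 nM thapsigargin for 4 h, then extracellular luciferase luminescence.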

Experiment [14] deals with Cytochrome P450 3A4 (Homo sapiens) (UniProt P08684). Kind of experiment: qHTS Assay for Activators of Cytochrome P450 3A4 (AID 885). Note: nearly all actives have a fitted effect of over 65% in size. To be noted: recombinant CYP3A4, Luciferin-PPXE luminescence, 60 min; series mostly up to 57.1 µM. The method, boiled down: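 Using 20nM recombinant human CYP3A4 in potassium phosphate (200mM), substrate Luciferin-PPXE at 25uM, luminescent luciferin detection followed a 60-min RT NADPH reaction; data scaled to 57 uM ketoconazole.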
Chain of Cytochrome P450 3A4 (Homo sapiens) (P08684 whole entry, looked up): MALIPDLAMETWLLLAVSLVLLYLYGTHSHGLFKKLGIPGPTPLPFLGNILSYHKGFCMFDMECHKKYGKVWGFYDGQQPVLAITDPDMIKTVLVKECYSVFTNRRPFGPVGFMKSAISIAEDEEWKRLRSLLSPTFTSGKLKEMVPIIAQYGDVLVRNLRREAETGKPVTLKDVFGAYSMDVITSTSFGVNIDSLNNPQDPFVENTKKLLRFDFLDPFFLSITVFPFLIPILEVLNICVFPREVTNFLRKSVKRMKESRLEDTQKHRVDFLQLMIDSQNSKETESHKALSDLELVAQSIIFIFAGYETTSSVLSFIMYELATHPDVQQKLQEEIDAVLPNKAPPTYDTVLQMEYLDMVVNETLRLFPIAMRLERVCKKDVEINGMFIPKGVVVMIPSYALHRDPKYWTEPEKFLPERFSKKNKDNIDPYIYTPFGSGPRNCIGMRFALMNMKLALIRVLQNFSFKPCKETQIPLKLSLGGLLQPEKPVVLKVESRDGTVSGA

Experiment [15] can be described thus: Stat Signaling Pathway (AID 446; active = well fitted curve in either direction with a large enough effect, not every such curve was filed as active). To be noted: ME-180 (cervical carcinoma) SIE beta-lactamase reporter, IL-6 stimulated, 5 h; at 7.69 µM (top of the series) unless noted. In outline:
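Overnight-plated ME-180 cells bearing a STAT Inducible Element beta-lactamase reporter; 5 h co-exposure to compound and 40 pM IL-6; values normalized to 300 pM IL-6 and 125 nM JAK inhibitor controls.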

Experiment [16] has as its target Cytochrome P450 3A4 (Homo sapiens) (UniProt P08684). Briefly: qHTS Assay for Inhibitors and Substrates of Cytochrome P450 3A4 (AID 884). Note: potency is the fitted concentration of half-maximal effect; nearly all actives have a fitted effect of over 50% in size. To be noted: recombinant CYP3A4, Luciferin-PPXE luminescence; series mostly up to 57.1 µM. The method, boiled down: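 Luminescent readout of luciferin produced by CYP3A4 (20 nM) dealkylation of Luciferin-PPXE, 25 uM (its KM). NADPH-driven reaction ran 60 min at RT after 10 min compound preincubation; data scaled to 57 uM ketoconazole as 100% inhibition.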

Experiment [17] deals with 3',5'-cyclic-AMP phosphodiesterase 4B (Homo sapiens) (UniProt Q07343). Briefly: qHTS Assay for Inhibitors of PDE-IV (AID 607; active = well fitted activation curve with a large enough effect in the main read-out, with a control signal flat, not every such curve was filed as active; note: % of control where 0% means no effect). To be noted: HEK293 ACTOne CNG channel cells, membrane potential fluorescence; series mostly up to 22.9 µM. In outline: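 Live HEK293 cells with a modified cyclic nucleotide-gated (CNG) channel report intracellular cAMP via membrane-potential dye fluorescence (ex 535/em 590 nm). Endogenous PDE-IV was targeted. Compounds were tested at up to 22.9 uM final; RO 20-1724 100 uM served as control.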
Chain of 3',5'-cyclic-AMP phosphodiesterase 4B (Homo sapiens) (Q07343 whole entry, looked up): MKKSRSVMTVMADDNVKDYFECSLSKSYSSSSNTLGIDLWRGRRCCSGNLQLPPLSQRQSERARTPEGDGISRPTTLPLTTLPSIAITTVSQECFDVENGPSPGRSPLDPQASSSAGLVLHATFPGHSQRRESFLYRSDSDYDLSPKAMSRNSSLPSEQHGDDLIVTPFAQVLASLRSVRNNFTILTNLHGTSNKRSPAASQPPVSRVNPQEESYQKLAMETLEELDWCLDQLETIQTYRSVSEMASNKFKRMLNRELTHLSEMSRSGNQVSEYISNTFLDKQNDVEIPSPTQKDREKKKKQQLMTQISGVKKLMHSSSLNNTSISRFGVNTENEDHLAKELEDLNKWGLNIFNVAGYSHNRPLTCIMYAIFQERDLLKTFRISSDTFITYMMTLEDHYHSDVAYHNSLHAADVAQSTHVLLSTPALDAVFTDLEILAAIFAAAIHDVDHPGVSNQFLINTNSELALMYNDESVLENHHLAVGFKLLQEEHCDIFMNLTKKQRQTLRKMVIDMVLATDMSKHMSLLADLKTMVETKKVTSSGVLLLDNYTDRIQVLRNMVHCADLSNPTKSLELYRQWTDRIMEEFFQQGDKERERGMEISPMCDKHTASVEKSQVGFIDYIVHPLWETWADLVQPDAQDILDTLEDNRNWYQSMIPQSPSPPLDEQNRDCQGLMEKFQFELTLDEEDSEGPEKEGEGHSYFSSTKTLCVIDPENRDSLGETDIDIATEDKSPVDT

[18] abbreviates: measured here: cell count channel max response.
Where [19] appears, read: measured here: lipid channel max response.

Results filed as inconclusive are left out. Activity calls are given as the source filed them. Unless noted, calls come from the whole dose curve; as a rule, active = well fitted curve in the direction sought with a large enough effect; inconclusive = small, poorly fitted or top-dose-only effect, or another doubt; inactive = no such curve, though single readings can be large; an effect the other way counts as inactive or inconclusive.

Chain of Cytochrome P450 1A2 (Homo sapiens) (P05177 whole entry, looked up): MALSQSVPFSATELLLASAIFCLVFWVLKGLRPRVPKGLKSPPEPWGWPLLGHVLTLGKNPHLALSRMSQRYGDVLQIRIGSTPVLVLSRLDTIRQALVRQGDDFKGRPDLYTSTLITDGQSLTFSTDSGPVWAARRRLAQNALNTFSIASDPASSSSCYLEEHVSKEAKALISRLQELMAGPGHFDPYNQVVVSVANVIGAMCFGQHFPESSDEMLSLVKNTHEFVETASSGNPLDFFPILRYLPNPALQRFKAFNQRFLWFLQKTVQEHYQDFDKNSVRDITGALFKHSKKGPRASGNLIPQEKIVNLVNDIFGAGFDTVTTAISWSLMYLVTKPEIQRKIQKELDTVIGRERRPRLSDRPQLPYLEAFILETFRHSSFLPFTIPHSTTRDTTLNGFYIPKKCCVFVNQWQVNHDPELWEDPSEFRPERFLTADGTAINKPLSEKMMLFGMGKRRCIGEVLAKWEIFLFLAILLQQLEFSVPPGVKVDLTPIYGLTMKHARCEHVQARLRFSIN
Chain of Lysosomal acid glucosylceramidase (Homo sapiens) (P04062 whole entry, looked up): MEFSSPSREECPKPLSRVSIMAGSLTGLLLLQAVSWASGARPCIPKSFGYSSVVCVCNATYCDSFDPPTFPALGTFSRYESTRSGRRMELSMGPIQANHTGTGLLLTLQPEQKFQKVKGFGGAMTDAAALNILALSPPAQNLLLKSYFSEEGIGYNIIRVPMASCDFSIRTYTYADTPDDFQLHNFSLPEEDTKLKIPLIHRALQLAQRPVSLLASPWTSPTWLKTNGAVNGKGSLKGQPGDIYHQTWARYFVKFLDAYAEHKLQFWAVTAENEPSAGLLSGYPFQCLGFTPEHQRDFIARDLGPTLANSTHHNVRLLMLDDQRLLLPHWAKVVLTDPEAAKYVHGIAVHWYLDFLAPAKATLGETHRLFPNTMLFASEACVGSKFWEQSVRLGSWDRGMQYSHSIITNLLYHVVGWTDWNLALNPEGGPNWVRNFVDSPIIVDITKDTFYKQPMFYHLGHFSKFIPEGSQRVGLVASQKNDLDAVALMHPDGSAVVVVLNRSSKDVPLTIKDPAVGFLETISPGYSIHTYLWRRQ
Chain of Glucocorticoid receptor (Homo sapiens) (P04150 whole entry, looked up): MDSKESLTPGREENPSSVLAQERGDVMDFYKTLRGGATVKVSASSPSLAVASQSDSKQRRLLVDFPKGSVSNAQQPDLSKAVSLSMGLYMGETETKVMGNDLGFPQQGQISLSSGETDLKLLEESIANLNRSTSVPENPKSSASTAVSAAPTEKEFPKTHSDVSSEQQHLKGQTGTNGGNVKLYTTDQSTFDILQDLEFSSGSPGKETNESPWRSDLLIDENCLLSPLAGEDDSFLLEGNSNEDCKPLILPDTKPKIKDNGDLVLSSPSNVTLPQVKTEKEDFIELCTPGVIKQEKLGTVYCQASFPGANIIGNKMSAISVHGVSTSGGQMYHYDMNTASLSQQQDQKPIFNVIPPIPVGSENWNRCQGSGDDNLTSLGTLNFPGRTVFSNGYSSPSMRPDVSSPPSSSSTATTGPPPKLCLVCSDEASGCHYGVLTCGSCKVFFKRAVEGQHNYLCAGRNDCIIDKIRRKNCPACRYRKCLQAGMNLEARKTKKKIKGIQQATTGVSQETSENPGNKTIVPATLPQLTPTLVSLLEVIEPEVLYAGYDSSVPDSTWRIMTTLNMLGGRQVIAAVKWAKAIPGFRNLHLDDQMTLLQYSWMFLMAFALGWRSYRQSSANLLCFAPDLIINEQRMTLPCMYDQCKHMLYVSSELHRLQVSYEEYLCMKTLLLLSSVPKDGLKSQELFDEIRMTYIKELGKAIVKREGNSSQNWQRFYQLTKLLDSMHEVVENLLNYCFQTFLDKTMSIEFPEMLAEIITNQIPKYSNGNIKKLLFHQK
Chain of Dual specificity protein kinase CLK4 (Homo sapiens) (Q9HAZ1 whole entry, looked up): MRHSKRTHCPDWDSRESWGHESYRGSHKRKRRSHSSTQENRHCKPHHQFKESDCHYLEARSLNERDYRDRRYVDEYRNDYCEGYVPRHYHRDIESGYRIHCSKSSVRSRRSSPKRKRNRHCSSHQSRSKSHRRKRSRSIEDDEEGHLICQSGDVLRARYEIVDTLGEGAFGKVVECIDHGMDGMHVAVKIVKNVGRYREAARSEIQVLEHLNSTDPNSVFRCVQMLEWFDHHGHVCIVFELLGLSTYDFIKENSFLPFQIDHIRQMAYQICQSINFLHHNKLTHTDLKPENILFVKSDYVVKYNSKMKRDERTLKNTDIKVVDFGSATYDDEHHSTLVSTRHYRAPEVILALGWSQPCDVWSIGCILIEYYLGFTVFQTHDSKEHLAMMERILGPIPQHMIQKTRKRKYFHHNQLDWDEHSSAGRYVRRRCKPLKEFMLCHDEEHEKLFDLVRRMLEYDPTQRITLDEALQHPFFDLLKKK
Chain of Ubiquitin carboxyl-terminal hydrolase 1 (Homo sapiens) (O94782 whole entry, looked up): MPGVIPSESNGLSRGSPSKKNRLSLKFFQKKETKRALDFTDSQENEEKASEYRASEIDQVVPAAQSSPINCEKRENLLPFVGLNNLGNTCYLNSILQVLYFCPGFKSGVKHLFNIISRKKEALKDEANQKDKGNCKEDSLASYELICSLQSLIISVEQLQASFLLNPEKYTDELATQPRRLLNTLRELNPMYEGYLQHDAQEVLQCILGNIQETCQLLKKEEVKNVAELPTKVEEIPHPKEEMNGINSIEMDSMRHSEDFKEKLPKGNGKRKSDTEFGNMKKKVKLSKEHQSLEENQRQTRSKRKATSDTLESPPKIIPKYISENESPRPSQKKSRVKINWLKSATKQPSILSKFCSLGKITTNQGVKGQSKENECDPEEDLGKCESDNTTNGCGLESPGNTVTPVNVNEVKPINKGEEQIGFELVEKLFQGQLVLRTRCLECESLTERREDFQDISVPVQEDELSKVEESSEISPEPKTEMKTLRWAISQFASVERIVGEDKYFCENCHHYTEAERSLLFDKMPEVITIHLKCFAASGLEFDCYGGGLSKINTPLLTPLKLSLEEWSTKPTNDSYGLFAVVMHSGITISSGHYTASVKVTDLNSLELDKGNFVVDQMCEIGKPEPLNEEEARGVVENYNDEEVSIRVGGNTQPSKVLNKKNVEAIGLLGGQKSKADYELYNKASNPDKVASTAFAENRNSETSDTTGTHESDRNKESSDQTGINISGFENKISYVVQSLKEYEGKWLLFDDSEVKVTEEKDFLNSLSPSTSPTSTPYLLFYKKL

`Cc1ccccc1-c1cc(NCc2ccccc2)ncn1`: the Potency in experiment [1] is > 11.4 µM (inactive); in experiment [3] it was 3.98 µM (active); in experiment [5] it was > 46 µM (inactive); in experiment [6] it was > 46 µM (inactive); in experiment [8], 3.16 µM (active); in [12], 20 µM (active). Moreover, the activity change, negative = inhibition in experiment [2] is 19.4% (inactive); in experiment [4], -13.3% (inactive); in [9], 4.42% (inactive). Besides, the result in experiment [7] was inactive. The max response came out at 24.9% in experiment [9] (setting [18]) and 28.2% in experiment [9] (setting [19]). Also, the Potency result in experiment [10], in [11] and in [13] was “inactive” each time.

Take `Cc1ccccc1-c1cncnc1NCc1ccccc1`: the Potency was > 11.4 µM (inactive) in experiment [1]; 12.6 µM (active) in [3]; > 46 µM (inactive) in experiment [5]; > 46 µM (inactive) in experiment [6]; 2 µM (active) in [8]. The values for the activity change, negative = inhibition in experiment [2] and in experiment [9] were -6.25% (inactive) and 5.04% (inactive), respectively. In [7], the outcome was inactive. For the same molecule, the Potency result in [14], in [10], in experiment [11] and in experiment [13] was “inactive” each time. For the same molecule, the max response was 7.66% in experiment [9] (setting [18]) and 10.6% in experiment [9] (setting [19]).

Consider `FC(F)(F)c1ccccc1-c1ccc2ncnc(NCc3cccnc3)c2c1`, for which the Potency is > 11.4 µM (inactive) in experiment [1]; 1 µM (active) in [3]; > 46 µM (inactive) in experiment [5]; > 46 µM (inactive) in [6]; 1.58 µM (active) in experiment [16]; 0.0079 µM (active) in experiment [8]. Also, the activity change, negative = inhibition in experiment [2] is 5.26% (inactive); in experiment [4], 21.5% (inactive); in experiment [9], -7.13% (inactive). In addition, the activity, negative = inhibition in experiment [15] is -18.4% (inactive). For the same molecule, in [7], the molecule was classed as inactive. Also, the Potency entry in experiment [14], in experiment [10], in experiment [11], in experiment [12] and in experiment [13] was “inactive” throughout. The max response in experiment [9] (setting [18]) worked out at 9.95%; in experiment [9] (setting [19]), 2.08%.

In the case of `O=c1c(-c2cc(F)cc(F)c2)nc2cncnc2n1Cc1ccccc1`, the results for the Potency in experiment [1], in experiment [5] and in experiment [6] were > 11.4 µM (inactive), > 9.22 µM (inactive) and > 46 µM (inactive), respectively. The activity change, negative = inhibition in [2] is 16.7% (inactive); in [4], -18% (inactive); in experiment [9] it was 2.57% (inactive). Further, the activity, negative = inhibition in experiment [15] is -8.19% (inactive). Further, the results for the max response in experiment [9] (setting [18]) and in [9] (setting [19]) were -10.3% and -10.6%, respectively. Besides, the Potency entry in experiment [10], in [11], in experiment [12] and in [13] was “inactive” throughout.

With `COc1ccc(-n2c(=O)c(-c3cccs3)nc3cnc(OC)nc32)cc1`, the Potency in experiment [1] was > 11.4 µM (inactive); in experiment [3] it was 5.01 µM (active); in experiment [5], > 9.22 µM (inactive); in experiment [6], > 46 µM (inactive); in experiment [16] it was 7.94 µM (active). Also, the activity change, negative = inhibition in experiment [2] was -22.9% (inactive); in experiment [4], -2.37% (inactive); in experiment [9], 3.59% (inactive). Also, in experiment [15], the activity, negative = inhibition is -2.82% (inactive). In experiment [7], the call was inactive. Further, the Potency entry in experiment [14], in [10], in [11], in experiment [12] and in experiment [13] was “inactive” in each case. Besides, the max response in experiment [9] (setting [18]) is 12.4%; in experiment [9] (setting [19]) it was 13.8%.

Regarding `Cc1noc(C)c1-c1ccc2ncnc(Nc3ccc(F)cc3)c2c1`, the Potency is > 11.4 µM (inactive) in experiment [1]; 3.98 µM (active) in experiment [3]; > 46 µM (inactive) in experiment [5]; > 46 µM (inactive) in [6]; 4.47 µM (active) in [10]; 3.16 µM (active) in [11]. The values for the activity change, negative = inhibition in experiment [2] and in experiment [9] were -20.2% (inactive) and 6.07% (inactive), respectively. In experiment [15], the activity, negative = inhibition was -24.6% (inactive). Also, in experiment [7], the molecule was classed as inactive. In addition, the Potency entry in experiment [17], in experiment [14], in experiment [12] and in experiment [13] was “inactive” in each case. Moreover, the max response in experiment [9] (setting [18]) worked out at 23.8%; in experiment [9] (setting [19]), 29.1%.
